Experimental findings from PubChem BioAssay AID720596 (The Scripps Research Institute Molecular Screening Center, 2013) are described below.

SMILES strings stand for the structures. Among all 370,000 compounds or so, about 1,600 (0.43%) were called active. This excerpt belongs to a sample that is enriched for actives. A number with no mark means an inactive call. No stated cut-off is given here; in the data, active means inhibition above about 24%; inactive means the rest.

For the experiment, the target named is Major prion protein (Homo sapiens) (UniProt P04156). Description: inhibitors of human cell surface prion protein PrPC, primary screen, cell-based, TR-FRET (AID 720596). Further: 0% = median of the test wells and 100% = reference compound wells. Conditions: TR-FRET read-out, at 13.8 µM, active compounds read high. On the technique in general: TR-FRET usually uses a lanthanide donor and a delayed reading to cut background.
Usually inhibition stands for the change of the read-out against control, counted positive when it falls. With `COC(=O)Cc1[nH]n(-c2nc3ccccc3s2)c(=O)c1C(C)=Nc1ccc(OC)cc1`, the inhibition is 32.6% (active). For the compound `Cc1cccc(C(=O)C(O)(c2ccccc2)C2CCCCC2=O)c1` (centres undefined), the inhibition is -5.23%. On to `CCCCCCCCCCCCn1ccc(=N)cc1`, for which the inhibition was 34.3% (active). Regarding `O=C(COC(=O)c1cc2c(s1)CCCC2)NCc1ccccc1Cl`, the inhibition is 0.1%. Regarding `CO[C@H]([C@H](C)/C=C/N(C)C=O)[C@@H](C)C(=O)CC[C@H](C)[C@H](O)[C@H](C)[C@H]1OC(=O)/C=C/C(C)=C/[C@H](O)[C@H](OC)C[C@@H]2C=CC[C@@H](C[C@H](OC)[C@@]3(CO3)[C@@H](OC)C[C@@H](OC)[C@@H]1C)O2`, the inhibition is 38% (active). With `CC(C)CC(N=C1NC(C)(C)Cc2ccccc21)C(=O)O` (centres undefined), the inhibition is -0.6%. The result for `Cc1cccc(CC(=O)N2CCN=C2SCc2ccc([N+](=O)[O-])cc2)c1` reads -5.21%; that for `O=C(Nc1ccc(Cl)cc1)c1cc2nc(C3CC3)cc(C(F)(F)F)n2n1`, -1.38%; that for `Cc1[nH]c(C)c(S(=O)(=O)N2CCC(C)CC2)c1C(=O)N1CCCC1`, -7.7%. As for `CCOC(=O)C1CCN(C(=O)C2CCCN(S(=O)(=O)c3ccc(OC)c(Cl)c3)C2)CC1` (centres undefined), the inhibition was -3.34%.

As for `CN(CCc1ccccc1)C(=O)c1cccc(NC(=O)Cc2ccc([N+](=O)[O-])cc2)c1`, the inhibition was -2.03%. Turning to `CC(C)N(C(=O)CSc1nc(COc2ccccc2)nc2ccccc12)C(C)C`, the inhibition is 12.9%.

On to `Cc1cc(C(C)(C)C)cc(S(=O)(=O)Nc2ccc(C(=O)O)cc2)c1C`, for which the inhibition is 0.8%.

As for `O=C(COC(=O)CNS(=O)(=O)c1ccc(F)c(F)c1F)NC1CCCC1`, the inhibition is -0.54%.

On to `Cc1cccc(C(=O)Nc2c(-c3ccc(F)cc3)nc3ncccn23)c1`, for which the inhibition was 0.67%. For the compound `CCOC(=O)C1=CCC(c2ccc(F)cc2)N(S(=O)(=O)c2ccc(C)cc2)C1` (centres undefined), the inhibition was 0.96%. For `CC(=O)NC(NC(=S)Nc1c(C)n(C)n(-c2ccccc2)c1=O)C(Cl)(Cl)Cl` (centres undefined), the inhibition was -1.39%. Take `Cc1ccc(Oc2cnn(-c3ccccc3)c(=O)c2Br)cc1`: the inhibition is 32.8% (active).

For `COc1ncnc2c1ncn2CCCNCCN1CCOCC1`, the inhibition is -1.3%. Regarding `CC(C)Cn1c(N2CCN(C(=O)/C=C/c3ccccc3)CC2)nc2ccccc21`, the inhibition was -10.9%. `O=C(Nc1nnc([C@H]2C[C@H](O)[C@@H](CO)O2)s1)c1cccc(Cl)c1`: the inhibition was -5.24%. Consider `COc1ccc2c(Cl)c(-c3nnco3)sc2c1`, for which the inhibition is 24.9% (active). On to `N#Cc1ccccc1Sc1ccccc1C(=O)OCC(=O)NC1CCCCC1`, for which the inhibition is -7.2%. For `Cc1ccc(CNC(=O)Nc2nnc([C@H]3C[C@H](O)[C@@H](CO)O3)s2)cc1`, the inhibition is 25.8% (active). Consider `CN1/C(=C\C=C2\N=C(c3ccc(F)cc3)OC2=O)C(C)(C)c2ccccc21`, for which the inhibition was 9.17%. As to `Cc1cccc(NC(=O)c2cc3c(C)nn(-c4ccccc4)c3s2)c1`, the inhibition is -2.71%. As for `COc1ccc(NC(=O)COC(=O)CNC(=O)C2CCCCC2)cc1`, the inhibition is 31.5% (active). In the case of `CCCc1nc(SCC(=O)Nc2ccc(S(=O)(=O)N(C)C)cc2)c2ccccc2n1`, the inhibition is 52.8% (active). Regarding `COc1ccc(S(=O)(=O)N2CCOCC2)cc1NC(=O)CSc1cc(C)ccc1C`, the inhibition is -4.51%. As for `CC(=O)N1c2ccc(S(=O)(=O)N3CCCC(C(=O)Nc4ccc(C)cc4C)C3)cc2CC1C` (centres undefined), the inhibition was 6.63%. The result for `CCCCCn1nnnc1-c1nc2cc3ccccc3cc2[nH]c1=O` reads -2.3%; that for `COCCNC(=O)C1(C)CCCN(Cc2cccc(F)c2)C1` (centres undefined), 10.6%.

Consider `CC(C)c1ccc(S(=O)(=O)N2CCN(C(=O)CN3C(=O)NC(C)(c4ccccc4)C3=O)CC2)cc1` (centres undefined), for which the inhibition is -0.25%.

Regarding `C=CCn1c(=S)[nH]c2scc(-c3ccco3)c2c1=O`, the inhibition was 4.26%. Turning to `COc1cc(C)c(C(C)C)cc1S(=O)(=O)n1ccnc1`, the inhibition is -1.35%. The result for `CC(=O)c1ccc(NC(=O)c2sc3nc4n(c(=O)c3c2C)CCCCC4)cc1` reads 7.05%; that for `COc1ccc(NC(=O)CN(C)C(=O)CNC(=O)C2CCCCC2)cc1`, 7.94%. Consider `Cc1cc(C)n(CCNS(=O)(=O)c2ccc(Cl)cc2)n1`, for which the inhibition was -3.39%. Consider `O=C(COC(=O)c1cccc(Cl)c1Cl)NC1CCCCCC1`, for which the inhibition is 4.24%. The result for `Cc1ccc(N2C(=O)N3[C@@H]4c5ccccc5OC[C@@H]4[C@@H](c4ccccc4)[C@@]3(C)C2=O)cc1` reads -0.71%; that for `CC1(C)CC(=O)C2=C(C1)NCN(CCCN1CCOCC1)C2`, -0.29%.

Take `CC1(C)CC(=O)C(C=NCc2cccnc2)=C(O)C1`: the inhibition was 6.76%. On to `CCc1cc(-c2n[nH]c(=S)n2CC(C)C)cs1`, for which the inhibition is -0.39%. As to `Cc1oc(-c2ccccc2Cl)[n+]([O-])c1C`, the inhibition is -0.12%.

Take `O=C(COC(=O)CNC(=O)C1CCCCC1)Nc1cccc(F)c1`: the inhibition is -5.42%.

Consider `Cn1c(=S)sc2ccc3ccccc3c21`, for which the inhibition was 51.9% (active). In the case of `CCN(Cc1ccncc1)C(=S)Nc1ccccc1C`, the inhibition was 0.38%. Regarding `Cc1c(Br)c([N+](=O)[O-])nn1C(C)C(=O)Nc1nccs1` (centres undefined), the inhibition is -4.47%. On to `CC1(C(=O)NS(=O)(=O)Cc2cccc(Cl)c2)CCN1C(=O)Cc1ccc(Cl)cc1Cl` (centres undefined), for which the inhibition is 1.42%. With `Cc1ccc(C(=O)Nc2ccccc2-c2ccccc2)cc1S(=O)(=O)Nc1ccccc1`, the inhibition was 25.5% (active).

As for `N#C/C=C1\Sc2ccccc2C(=O)N1CC(=O)N1CCN(S(=O)(=O)c2ccccc2)CC1`, the inhibition was 59.8% (active). Turning to `Cc1ccc(Cn2cc(C(=O)NN)c(=O)c3ccc(F)cc32)cc1`, the inhibition is -1.23%. As for `O=C(Nc1ccccc1)N1CCN(Cc2nc3ccccc3c(=O)[nH]2)CC1`, the inhibition is -8.21%. `CC1(c2ccccc2)NC(=O)N(CC(=O)N2CC(=O)Nc3ccccc32)C1=O` (centres undefined): the inhibition was 1.68%.

On to `Cc1nnc(NC(=O)CCC(=O)N2CCC(C)CC2)s1`, for which the inhibition was -8.95%. Turning to `COc1ccc(S(=O)(=O)N2CCOCC2)cc1NC(=O)CSc1nnc(NC2CC2)s1`, the inhibition was 7.4%. As for `CC(C)(C)NC(=O)COc1ccc(CNc2ccc3[nH]c(=O)[nH]c3c2)cc1`, the inhibition was -1.03%.

`CCN(Cc1ccccc1)C(=O)CN1C(=S)NC(C)(C)CC1C` (centres undefined): the inhibition is 6.01%. As for `CCCCNc1c(-c2cccc(Sc3ccc(OC)cc3)c2)nc2ccccn12`, the inhibition was 24.6% (active).
